Compound activity from PubChem.
Shown are actives, neighbours in structure and some others; about 2.1% of the full set was active somewhere.
aSyn yeast inh – qHTS of alpha-syn Inhibitors. Yeast expressing alpha-synuclein, growth rescue, BacTiter-Glo, 24 h. Potency, µM (doses to about 46.1 µM), for inactives: at the top dose growth rescue (activation), most hits filed as activators. 0.14% of 370,000 active; further: % of control where 0% means no effect; nearly all actives have a fitted effect of over 65% in size
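Screening used galactose-induced yeast with toxic alpha-synuclein levels, exposed to compound for 24 hr at 30 deg C. Cell growth, read with BacTiter-Glo luminescence, gave the measured signal.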
TDP43 rescue – qHTS of TDP-43 Inhibitors; TDP-43 expressing yeast growth rescue, BacTiter-Glo, 24 h; Potency, µM (titrated, usually from 46.1 µM), for the others: at the top dose growth rescue (activation), hits mostly activators; 1.8% of 410,000 active; further: % of control where 0% means no effect; nearly all actives have a fitted effect of over 50% in size
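Yeast cells expressing TDP-43 under galactose induction are exposed to compounds for 24 hr at 30 deg C. BacTiter-Glo luminescence measures growth, so protective compounds score as activators.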
FUS yeast rescue – qHTS for Suppressors of FUS Proteinopathy: Primary screen using FUS-linked yeast assay; AID 1347120, 2019; S. cerevisiae FUS-expressing, growth rescue, OD600, 24 h; Potency, µM (highest dose often 76.6 µM), actives largely listed as activators; 0.24% of 390,000 active;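 further: plate controls were DMSO vehicle for no effect and reference control for full effect; nearly all actives have a fitted effect of over 55% in size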
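Galactose (2%) drives FUS expression in yeast precultured in raffinose; seeding density OD 0.005. Test compounds incubated 24hr at 30C and 99% humidity before absorbance at 600 nm was measured.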
Abeta yeast res – qHTS for compounds that reverse cellular toxicity of Amyloid beta (A-beta) peptide in yeast: Primary Screen; yeast expressing A-beta42, growth rescue, OD600, 48 h; response scale: 0% DMSO, 100% iron-clioquinol control; Potency, µM (top dose mostly 46.1 µM), most hits filed as activators; 0.063% of 410,000 active; AID 1347071, 2019; further: nearly all actives have a fitted effect of over 55% in size
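Growth rescue measured by 600 nm absorbance after 48 h yeast culture at 30 C with compound. Values normalized between DMSO and an equimolar ferric chloride plus clioquinol control.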
Starred values were filed as active, the others as inactive; i = inactive; ? = inconclusive; · = no result shown; [ ] = remark or other dose. The call rests on the fitted dose curve; in most records, active means well fitted curve in the direction sought with a large enough effect; inconclusive means small, poorly fitted or top-dose-only effect, or another doubt; inactive means no such curve, though single readings can be large; an effect the other way counts as inactive or inconclusive. Potency means the concentration at half of the fitted maximal effect.

SMILES | aSyn yeast inh | TDP43 rescue | FUS yeast rescue | Abeta yeast res
O=C(COc1ccccc1F)Nc1ccc(Cl)c(-c2nc3ccccc3[nH]2)c1 | · | 35µM* | ? | i
Cc1cccc(OCCCn2c(CCNC(=O)C3CCCCC3)nc3ccccc32)c1 | 6% | -1% | i | i
CCCCOC(=O)c1ccc(Nc2ncnc3nc[nH]c23)cc1 | -4% | 2% | i | i
COc1ccc(-n2c(=O)c3ccc(C(=O)NCc4ccc(C)cc4)cc3n(CC(=O)Nc3ccc(C)cc3)c2=O)cc1 | 1% | 9% | i | i
O=[N+]([O-])c1ccc(/C=C/c2ccnc3ccccc23)c([N+](=O)[O-])c1 | 5% | · | · | ·
COc1ccc(CNC(=O)c2ccc3c(c2)N=C(C)c2c(C)ccc(C)c2S3)cc1 | 12% | 13µM* | ? | i
COc1ccc(CC(=O)NCCc2sc(-c3cccc(F)c3)nc2C)cc1 | · | 11µM* | i | i
COc1ccc(-c2nc3scc(CCNS(=O)(=O)c4cccc(C(C)=O)c4)n3n2)cc1 | · | ? | i | i
C=CCn1c(COc2ccccc2)nnc1SCC(=O)c1ccc(-c2ccccc2)cc1 | · | · | i | ·
O=C(O/N=C(/c1ccccc1)c1ccncc1)c1cccc(F)c1 | 11% | 14µM* | i | i
Cc1ccc(NC(=O)C2(C)CCN2C(=O)c2ccccc2CCc2ccccc2)cc1C (configuration not stated) | 14% | 20% | i | i
Cc1c(C(=O)Nc2ccc(N3CCOCC3)cc2)oc2ccccc12 | -7% | 7.9µM* | i | i
Cc1ccc2c(c1)C1CS(=O)(=O)N(CC(C)C)CN1C2 (configuration not stated) | · | · | i | ·
Cn1c(=O)c2c(nc(CN3CCc4ccccc4C3)n2Cc2cccc(Cl)c2)n(C)c1=O | 19% | 20µM* | ? | i
Cc1cc(N/N=C\c2ccccc2)nc(-c2ccccc2O)n1 | -10% | 26% | i | i
CN(C)c1ccc(/C=C/c2ccnc3ccc(Br)cc23)cc1 | 5% | · | · | ·
Cc1ccc(NC(=O)N2CC3CCCN3c3ccccc32)cc1Cl (configuration not stated) | · | ? | i | i
CCOC(=O)N1CCC(NC(=O)c2ccc3c(c2)N(Cc2ccc(F)cc2)C(=O)c2ccccc2S3(=O)=O)CC1 | · | -17% | 25µM* | i
Fc1ccc2[nH]c3c(c2c1)CN(C(=S)NCc1ccccc1)CC3 | -28% | 16µM* | i | ?
Cc1nc2ncnn2c(C)c1CCC(=O)N1CCN(c2ccc(F)cc2)CC1 | · | -3% | i | i
O=[N+]([O-])c1ccc(NC(=S)N2CCc3ccccc3C2)cc1 | ? | 25µM* | · | i
COc1cc(NC(=S)NCCN2CCOCC2)cc(OC)c1OC | -9% | -13% | i | 25µM*
COc1ccc(OCC(=O)Nc2ccc(C(=O)OCc3cc(=O)n4nc(C)sc4n3)cc2)cc1 | · | -3% | i | i
CCn1c2ccccc2c2nnc(SCc3ccccc3)nc21 | -18% | 25µM* | i | i
Fc1ccc(C2=CC(c3ccc(Br)o3)n3ncnc3N2)cc1 (configuration not stated) | -5% | 18µM* | · | i
SMILES | aSyn yeast inh | TDP43 rescue | FUS yeast rescue | Abeta yeast res
CCOc1ccccc1OCCCC(=O)N1CCN(S(=O)(=O)c2cc(F)ccc2F)CC1 | -4%[1.84 µM] | ? | ? | i
Cc1cccc(Nc2ncnc3c2cnn3Cc2ccccc2)c1 | 1% | 16µM* | i | i
Cc1cc(C)cc(NC(=O)c2cc3c(=O)n(Cc4ccco4)ccc3nc2C)c1 | · | 28% | i | i
COc1ccc(-c2nc(C(=O)Nc3ccc(C(C)=O)cc3)nn2-c2cccc(Cl)c2)cc1 | · | ? | ? | i
COc1ccccc1OCCNC(=O)C(=O)c1c[nH]c2ccccc12 | 12% | ? | i | i
COc1ccc2nc(N(Cc3cccnc3)C(=O)C3CCCCC3)sc2c1 | · | 6.3µM* | i | i
COc1cccc(NC(=O)COc2cc(O)c3c(c2)OC(C)(C)CC3=O)c1 | 1% | 18µM* | i | i
Cc1ccccc1Nc1c(-c2ccccn2)nc2c(C)cccn12 | -10% | -9% | i | 11µM*
O=[N+]([O-])c1nn(-c2cccc(Cl)c2)n(O)c1=NCc1cccnc1 | -3% | 11µM* | · | i
Cc1ccc(F)cc1NS(=O)(=O)c1ccc(Cl)s1 | 13%[1.84 µM] | 35µM* | i | i
NNC(=O)c1cc2cc(Oc3ccccc3)ccc2[nH]1 | 1% | 10µM* | i | i
Cc1cccc(C(=O)N2CCC(=O)N([C@H](COCc3cccc(Cl)c3)Cc3ccccc3)CC2)c1 | ? | 35µM* | ? | i
COc1ccc2nc(-c3ccccc3)cc(C(=O)OCC(=O)N3CCCCC3)c2c1 | 17% | ? | ? | i
COc1ccc(NC(=O)c2c(-c3ccc(C)cc3)nnc3ccccc23)c(OC)c1 | · | 0% | ? | i
CCc1ccc(NC(=O)Cn2c(=O)c(CNc3ccccc3)cc3cc(OC)c(OC)cc32)cc1 | · | -6% | i | i
COC(=O)c1ccc(NC(=O)CSc2nc(=O)n(Cc3ccco3)c3c2CCC3)cc1 | · | 0% | ? | i
CCCC(=O)N1CCN(c2nc(CC(C)C)c3c(c2C#N)CCC3)CC1 | 1% | 11µM* | ? | i
CC(=O)c1cccc(Nc2nc(-c3sc(C)nc3C)cs2)c1 | -6% | 11µM* | i | i
O=C(Nc1ccc(Cl)cc1)c1csc(COCCO)n1 | -5% | 20% | i | i
COc1cc2c(cc1NC(=O)c1ccccc1C)n(C)c(=O)n2C | · | 23% | i | i
C[C@@]12CCC=C[C@H]1[C@H](c1ccccc1Br)N(Cc1ccccc1)C2=O | -2% | 35µM* | ? | i
Cc1ccccc1NC(=O)Cn1nnc(C(=O)NCCc2ccccc2)c1N | · | -4% | i | i
COc1ccc(N2CCN(C(=O)c3cc(-c4ccc(F)cc4)[nH]c3C)CC2)cc1 | 17% | ? | ? | i
O=C(/C=C/C(Cl)(Cl)Cl)Nc1ccc(Cl)cc1 | -25% | ? | · | i
O=C(Nc1ccccc1F)C(=O)Nc1cccc2ccccc12 | 5% | 14% | i | i
N#CCSc1nc2c(cc1C#N)CCCCCC2 | 14% | 16µM* | i | i
COC(=O)CSc1nnc(-c2cccs2)o1 | · | · | i | ·
Brc1ccc(CSc2ccc3nnc(-c4cccnc4)n3n2)cc1 | 1% | 16µM* | i | i
O=C(CSc1nnc(CNC(=O)c2c(F)cccc2Cl)o1)Nc1cccc(F)c1 | · | 19% | i | i
